Reference: the supplement of paper PMC6992640

Key:
Experiment in all cases: cell viability of combination (% of vehicle); higher = less cytotoxic
Settings in all cases: 1 µM; 72 h; partner dose: 10 nM
HCI01 = system: HCI01 (cells of a triple-negative basal-like breast cancer xenograft)
Protocol: (§1)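 PDX cells were treated for 72 h with each drug at 1 µM plus afatinib (10 nM; 1 µM for WHIM30). Luciferase viability is expressed as percent of vehicle.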

UCD52 = system: UCD52 (cells of a triple-negative basal-like breast cancer xenograft)
Protocol: as §1

WHIM2 = system: WHIM2 (cells of a triple-negative basal-like breast cancer xenograft)
Protocol: as §1

Row | SMILES | cell viability of combination (HCI01) | cell viability of combination (UCD52) | cell viability of combination (WHIM2)
1 | Nc1ccc2cc3ccc([NH3+])cc3nc2c1.Nc1ccc2cc3ccc([NH3+])cc3nc2c1.O=S(=O)([O-])[O-] [Proflavine Hemisulfate] + CN(C)C/C=C/C(=O)Nc1cc2c(Nc3ccc(F)c(Cl)c3)ncnc2cc1O[C@H]1CCOC1 [Afatinib] | 59.6 | 116 | 29.5
2 | Nc1ccn(C2OC(CO)C(O)C2O)c(=O)n1 (stereo not drawn) [Cytarabine] + CN(C)C/C=C/C(=O)Nc1cc2c(Nc3ccc(F)c(Cl)c3)ncnc2cc1O[C@H]1CCOC1 [Afatinib] | 44.3 | 65.7 | 38.3
3 | CCCCc1oc2ccccc2c1C(=O)c1cc(I)c(OCCN(CC)CC)c(I)c1.Cl [Amiodarone HCl] + CN(C)C/C=C/C(=O)Nc1cc2c(Nc3ccc(F)c(Cl)c3)ncnc2cc1O[C@H]1CCOC1 [Afatinib] | 68.8 | 66.3 | 57.7
4 | CCc1c(Cl)c(O)c(Cl)c(O)c1C(=O)OC1C(C)OC(OCC2=CC=CCC(O)C(C)=CC(CC)C(OC3OC(C)(C)C(OC(=O)C(C)C)C(O)C3O)C(C)=CC(C)=CCC(C(C)O)OC2=O)C(OC)C1O (stereo not drawn) [Fidaxomicin] + CN(C)C/C=C/C(=O)Nc1cc2c(Nc3ccc(F)c(Cl)c3)ncnc2cc1O[C@H]1CCOC1 [Afatinib] | 56.2 | 81.9 | 51.9
5 | Cl.OC(c1cc(C(F)(F)F)nc2c(C(F)(F)F)cccc12)C1CCCCN1 (stereo not drawn) [Mefloquine hydrochloride] + CN(C)C/C=C/C(=O)Nc1cc2c(Nc3ccc(F)c(Cl)c3)ncnc2cc1O[C@H]1CCOC1 [Afatinib] | 49.3 | 50.3 | 55.9
6 | CCC(=C(c1ccccc1)c1ccc(OCCN(C)C)cc1)c1ccccc1.O=C(O)CC(O)(CC(=O)O)C(=O)O [Tamoxifen Citrate] + CN(C)C/C=C/C(=O)Nc1cc2c(Nc3ccc(F)c(Cl)c3)ncnc2cc1O[C@H]1CCOC1 [Afatinib] | 65 | 69.5 | 51
7 | Cl.OC(CNCC(O)C1CCc2cc(F)ccc2O1)C1CCc2cc(F)ccc2O1 (stereo not drawn) [Nebivolol] + CN(C)C/C=C/C(=O)Nc1cc2c(Nc3ccc(F)c(Cl)c3)ncnc2cc1O[C@H]1CCOC1 [Afatinib] | 47.1 | 64.9 | 44.7
8 | COc1cc2c(Oc3ccc(NC(=O)C4(C(=O)Nc5ccc(F)cc5)CC4)cc3F)ccnc2cc1OCCCN1CCOCC1 + CN(C)C/C=C/C(=O)Nc1cc2c(Nc3ccc(F)c(Cl)c3)ncnc2cc1O[C@H]1CCOC1 [Afatinib] | 33.9 | 28.5 | 37.7
9 | O=C(C=Cn1cnc(-c2cc(C(F)(F)F)cc(C(F)(F)F)c2)n1)NNc1cnccn1 + CN(C)C/C=C/C(=O)Nc1cc2c(Nc3ccc(F)c(Cl)c3)ncnc2cc1O[C@H]1CCOC1 [Afatinib] | 39.3 | 52.2 | 41.9
10 | CC(C)CC(NC(=O)CNC(=O)c1cc(Cl)ccc1Cl)B(O)O (stereo not drawn) + CN(C)C/C=C/C(=O)Nc1cc2c(Nc3ccc(F)c(Cl)c3)ncnc2cc1O[C@H]1CCOC1 [Afatinib] | 37 | 18.1 | 94.3
11 | C#Cc1cccc(Nc2ncnc3cc(OCCOC)c(OCCOC)cc23)c1.Cl [Erlotinib Hydrochloride] + CN(C)C/C=C/C(=O)Nc1cc2c(Nc3ccc(F)c(Cl)c3)ncnc2cc1O[C@H]1CCOC1 [Afatinib] | 47.7 | 54.5 | 37.5
12 | Clc1ccc(C(Cn2ccnc2)OCc2ccsc2Cl)c(Cl)c1 (stereo not drawn) [Tioconazole] + CN(C)C/C=C/C(=O)Nc1cc2c(Nc3ccc(F)c(Cl)c3)ncnc2cc1O[C@H]1CCOC1 [Afatinib] | 65.4 | 81.8 | 47.5
13 | Cc1cccc(CN2CCN(C(c3ccccc3)c3ccc(Cl)cc3)CC2)c1.Cl.Cl (stereo not drawn) [Meclizine 2HCl] + CN(C)C/C=C/C(=O)Nc1cc2c(Nc3ccc(F)c(Cl)c3)ncnc2cc1O[C@H]1CCOC1 [Afatinib] | 65.4 | 68.6 | 53.1
14 | CS(=O)(=O)CCNCc1ccc(-c2ccc3ncnc(Nc4ccc(OCc5cccc(F)c5)c(Cl)c4)c3c2)o1.Cc1ccc(S(=O)(=O)O)cc1.Cc1ccc(S(=O)(=O)O)cc1 [Lapatinib Ditosylate] + CN(C)C/C=C/C(=O)Nc1cc2c(Nc3ccc(F)c(Cl)c3)ncnc2cc1O[C@H]1CCOC1 [Afatinib] | 41.6 | 41.5 | 36.7
15 | Cl.O.O=C1Cc2cc(CCN3CCN(c4nsc5ccccc45)CC3)c(Cl)cc2N1 [Ziprasidone hydrochloride monohydrate] + CN(C)C/C=C/C(=O)Nc1cc2c(Nc3ccc(F)c(Cl)c3)ncnc2cc1O[C@H]1CCOC1 [Afatinib] | 46.7 | 70.3 | 45.2
16 | C=CC(=O)N1CCC(Oc2cc3c(Nc4ccc(Cl)c(Cl)c4F)ncnc3cc2OC)CC1 [Poziotinib] + CN(C)C/C=C/C(=O)Nc1cc2c(Nc3ccc(F)c(Cl)c3)ncnc2cc1O[C@H]1CCOC1 [Afatinib] | 42.9 | 27.6 | 22.2

Row | SMILES | cell viability of combination (HCI01) | cell viability of combination (UCD52) | cell viability of combination (WHIM2)
17 | COc1ccccc1OCCNCC(O)COc1cccc2[nH]c3ccccc3c12 (stereo not drawn) [Carvedilol] + CN(C)C/C=C/C(=O)Nc1cc2c(Nc3ccc(F)c(Cl)c3)ncnc2cc1O[C@H]1CCOC1 [Afatinib] | 48.7 | 59.2 | 41.1
18 | Cc1cc(-n2c(=O)[nH]c(=O)n(C)c2=O)ccc1Oc1ccc(SC(F)(F)F)cc1 [Toltrazuril] + CN(C)C/C=C/C(=O)Nc1cc2c(Nc3ccc(F)c(Cl)c3)ncnc2cc1O[C@H]1CCOC1 [Afatinib] | 58.1 | 76.1 | 48.4
19 | Clc1ccc(COC(Cn2ccnc2)c2ccc(Cl)cc2Cl)c(Cl)c1.O=[N+]([O-])O (stereo not drawn) [Miconazole Nitrate] + CN(C)C/C=C/C(=O)Nc1cc2c(Nc3ccc(F)c(Cl)c3)ncnc2cc1O[C@H]1CCOC1 [Afatinib] | 63.9 | 76.3 | 52.2
20 | CCOc1cc2ncc(C#N)c(Nc3ccc(OCc4ccccn4)c(Cl)c3)c2cc1NC(=O)C=CCN(C)C [Neratinib (HKI-272)] + CN(C)C/C=C/C(=O)Nc1cc2c(Nc3ccc(F)c(Cl)c3)ncnc2cc1O[C@H]1CCOC1 [Afatinib] | 60.9 | – | 25.5
21 | CC(O)C(=O)O.CCOc1ccc2nc3cc(N)ccc3c(N)c2c1.O [Ethacridine lactate monohydrate] + CN(C)C/C=C/C(=O)Nc1cc2c(Nc3ccc(F)c(Cl)c3)ncnc2cc1O[C@H]1CCOC1 [Afatinib] | 52.5 | – | 31.1
22 | O=C(NN=Cc1ccc([N+](=O)[O-])o1)c1ccc(O)cc1 [Nifuroxazide] + CN(C)C/C=C/C(=O)Nc1cc2c(Nc3ccc(F)c(Cl)c3)ncnc2cc1O[C@H]1CCOC1 [Afatinib] | 50.8 | – | 48.8
23 | CS(=O)(=O)O.Cc1c(O)cccc1C(=O)NC(CSc1ccccc1)C(O)CN1CC2CCCCC2CC1C(=O)NC(C)(C)C (stereo not drawn) [Nelfinavir Mesylate] + CN(C)C/C=C/C(=O)Nc1cc2c(Nc3ccc(F)c(Cl)c3)ncnc2cc1O[C@H]1CCOC1 [Afatinib] | 44.5 | – | 53.6
24 | Clc1ccc(C(Cn2ccnc2)OCc2c(Cl)cccc2Cl)c(Cl)c1.O=[N+]([O-])O (stereo not drawn) [Isoconazole nitrate] + CN(C)C/C=C/C(=O)Nc1cc2c(Nc3ccc(F)c(Cl)c3)ncnc2cc1O[C@H]1CCOC1 [Afatinib] | 63.8 | – | 52.1
25 | CCCCCCCCOc1ccccc1C(=O)Nc1ccc(C(=O)OCC[N+](C)(CC)CC)cc1.[Br-] [Otilonium Bromide] + CN(C)C/C=C/C(=O)Nc1cc2c(Nc3ccc(F)c(Cl)c3)ncnc2cc1O[C@H]1CCOC1 [Afatinib] | 52.9 | – | 53.9
26 | Br.Cc1ccc(Sc2ccccc2N2CCNCC2)c(C)c1 + CN(C)C/C=C/C(=O)Nc1cc2c(Nc3ccc(F)c(Cl)c3)ncnc2cc1O[C@H]1CCOC1 [Afatinib] | 49.7 | – | 46.7
27 | CC(C)C(=O)OCC(=O)[C@@]12O[C@H](C3CCCCC3)O[C@@H]1C[C@H]1[C@@H]3CCC4=CC(=O)C=C[C@]4(C)[C@H]3[C@@H](O)C[C@@]12C [Ciclesonide] + CN(C)C/C=C/C(=O)Nc1cc2c(Nc3ccc(F)c(Cl)c3)ncnc2cc1O[C@H]1CCOC1 [Afatinib] | 67.5 | – | 41.3
28 | CCCCc1oc2ccc(NS(C)(=O)=O)cc2c1C(=O)c1ccc(OCCCN(CCCC)CCCC)cc1 [Dronedarone] + CN(C)C/C=C/C(=O)Nc1cc2c(Nc3ccc(F)c(Cl)c3)ncnc2cc1O[C@H]1CCOC1 [Afatinib] | 48.1 | – | 44.1
29 | COc1cc(C(=O)O)ccc1NC(=O)C1NC(CC(C)(C)C)C(C#N)(c2ccc(Cl)cc2F)C1c1cccc(Cl)c1F (stereo not drawn) + CN(C)C/C=C/C(=O)Nc1cc2c(Nc3ccc(F)c(Cl)c3)ncnc2cc1O[C@H]1CCOC1 [Afatinib] | 49.1 | – | 44.7
30 | CC(C)(C)NC(=O)C1CC2CCCCC2CN1CC(O)C(Cc1ccccc1)NC(=O)C(CC(N)=O)NC(=O)c1ccc2ccccc2n1.CS(=O)(=O)O (stereo not drawn) [Saquinavir mesylate] + CN(C)C/C=C/C(=O)Nc1cc2c(Nc3ccc(F)c(Cl)c3)ncnc2cc1O[C@H]1CCOC1 [Afatinib] | 48.2 | – | 47.9
31 | O=C(NC1CCN(CCCCC2(C(=O)NCC(F)(F)F)c3ccccc3-c3ccccc32)CC1)c1ccccc1-c1ccc(C(F)(F)F)cc1 [Lomitapide] + CN(C)C/C=C/C(=O)Nc1cc2c(Nc3ccc(F)c(Cl)c3)ncnc2cc1O[C@H]1CCOC1 [Afatinib] | 55 | – | 27.4
32 | CN(C(=O)CN(CCO)CC(=O)N(C)C(C)(C)Cc1ccccc1)C(C)(C)Cc1ccccc1 [Oxethazaine] + CN(C)C/C=C/C(=O)Nc1cc2c(Nc3ccc(F)c(Cl)c3)ncnc2cc1O[C@H]1CCOC1 [Afatinib] | 49.1 | – | 41.4
